In test [1] the target is T1, Aspartate--tRNA(Asp/Asn) ligase (Mycobacterium tuberculosis (strain ATCC 25618 / H37Rv)) (UniProt P9WFW3). Also: in the data most compounds retested in dose-response had high values.
T1 sequence (whole entry): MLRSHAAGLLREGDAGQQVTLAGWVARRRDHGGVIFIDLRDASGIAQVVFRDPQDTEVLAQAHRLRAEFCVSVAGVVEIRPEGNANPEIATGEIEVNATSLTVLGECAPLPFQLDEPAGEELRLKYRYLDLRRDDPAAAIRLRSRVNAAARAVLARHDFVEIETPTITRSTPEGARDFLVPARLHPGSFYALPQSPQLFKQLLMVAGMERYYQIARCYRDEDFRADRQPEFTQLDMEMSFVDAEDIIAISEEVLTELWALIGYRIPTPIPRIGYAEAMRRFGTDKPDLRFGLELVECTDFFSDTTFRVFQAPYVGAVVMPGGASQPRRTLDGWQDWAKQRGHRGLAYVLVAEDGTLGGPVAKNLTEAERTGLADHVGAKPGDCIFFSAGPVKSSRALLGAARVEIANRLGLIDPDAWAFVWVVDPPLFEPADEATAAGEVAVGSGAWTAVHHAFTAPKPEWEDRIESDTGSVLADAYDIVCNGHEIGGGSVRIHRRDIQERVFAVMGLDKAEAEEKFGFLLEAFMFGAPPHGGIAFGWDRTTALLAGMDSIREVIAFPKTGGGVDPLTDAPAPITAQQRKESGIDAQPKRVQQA
Description: Assay for Asp RNA synthetase-1 from Mycobacterium tuberculosis. The test is classed as functional. Further details: scale not given: direction of the effect not stated beside the values. Conditions: 30 µM.

Test [2] deals with Shiga toxin 2 (Escherichia coli O157:H7) (UniProt P09385+P09386). Description: E. coli 0.157:H7 Shiga Toxin SOP - stx2 screening assay. Conditions: 30 µM. The test is classed as functional. Further details: scale not given: direction of the effect not stated beside the values.

On to `COc1ccc(CNC(=O)CNc2cc3c(cc2Cl)OCCCO3)cc1`, for which the Percent Effect in test [1] stood at 2.02%; in test [2], 0.898%.

`Cc1nn(CC(=O)N2CCCC2Cn2cccn2)c(C)c1Cl` (stereo not drawn): the Percent Effect was 0.155% in test [1] and -3.65% in test [2].

In the case of `O=C(c1cccc(S(=O)(=O)NCCCc2ccco2)c1)N1CCOCC1`, the Percent Effect is 6.79% in test [1] and -0.897% in test [2].

For `Fc1cnc(N2CCCC3(CN(Cc4ccncc4)CCO3)C2)nc1` (stereo not drawn), the Percent Effect is 7.9% in test [1] and -0.17% in test [2].

As to `CCc1n[nH]c(C2CN(CC(=O)NCCc3ccsc3)CCO2)n1` (stereo not drawn), the results for the Percent Effect in test [1] and in test [2] were -5.2% and -20.2%, respectively.

As to `O=S(=O)(c1cccs1)N1CC[C@H](O)[C@@H]1Cc1ccncc1`, the Percent Effect in test [1] was -0.474%; in test [2] it was 2.87%.

As for `Cc1ccccc1S(=O)(=O)NC(=O)CSc1ccc2c(c1)OCCO2`, the Percent Effect in test [1] is -0.334%; in test [2], -0.0455%.

For the compound `COCC1CN(Cc2ccc(C)o2)Cc2nnn(CC3CC3)c21` (stereo not drawn), the Percent Effect in test [1] was -0.416%; in test [2], -35.9%.

Turning to `CCN1CC2(CC1=O)CN(C(=O)c1ccco1)CCN(C(=O)N(C)C)C2` (stereo not drawn), the figures for the Percent Effect in test [1] and in test [2] were 0.684% and -12.4%, respectively.

In the case of `CCc1ccc(C(=O)Nc2ccc(CC3CC(=O)NC3=O)cc2)cc1` (stereo not drawn), the Percent Effect is 7.7% in test [1] and -36.3% in test [2].

On to `CNC(=O)C1Cn2ccnc2C2(CCN(CCF)CC2)O1` (stereo not drawn), for which the Percent Effect in test [1] was 2.17%; in test [2], -8.7%.

For `COCCN1CCC(NCc2cccnc2)C1` (stereo not drawn), the Percent Effect came to 4.4% in test [1] and 15.8% in test [2].

On to `O=C(C1SCCc2sccc21)N1CCN(CCO)CC1` (stereo not drawn), for which the Percent Effect was -0.774% in test [1] and 24.8% in test [2].

For `O=C(CCNC(=O)c1ccccc1N1CCOCC1)NC1CCCC1`, the Percent Effect in test [1] is -1.94%; in test [2], -19.9%.

For `COC[C@@]12CCO[C@@H]1CCN(C(=O)Cc1ccccc1F)C2`, the Percent Effect in test [1] was -2.8%; in test [2], -1.69%.

For the compound `c1ccc(-c2nc(CN3CCCC(Cn4cncn4)C3)no2)cc1` (stereo not drawn), the Percent Effect in test [1] was -9.3%; in test [2], 7.88%.

As to `COCC1CN(Cc2cc(C)on2)Cc2cn(C)nc21` (stereo not drawn), the Percent Effect is 1.83% in test [1] and -2.41% in test [2].

Consider `Cn1cc2c(n1)C(COCC1CC1)CN(Cc1ccccn1)C2` (stereo not drawn), for which the Percent Effect in test [1] is -2.25%; in test [2], 9.17%.

Regarding `Cc1ncccc1OC1(C(=O)NCCNc2ccccc2)CCNCC1`, the figures for the Percent Effect in test [1] and in test [2] were -0.792% and 6.67%, respectively.

These data come from ChEMBL document CHEMBL3988442, “University of Dundee, Small-Polar-MMV Screening Library” (2021).
